Drawing on PubChem BioAssay (Tox21), this text covers Potency and outcome for eight compounds.

Experiment [1] in a line: qHTS assay for small molecule agonists of the p53 signaling pathway (AID 651631; calls by dose curve; further: nearly all actives have a fitted effect of over 15% in size). The essentials:
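Read-out is beta-lactamase FRET fluorescence measured 2 h after substrate addition at room temperature, in HCT-116 cells with a p53 response element-driven reporter exposed to compounds for 16 h at 37 °C.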
For orientation: Quantitative high-throughput screening tests each substance at several concentrations.

Experiment [2] can be described thus: qHTS assay for small molecules that induce genotoxicity in human embryonic kidney cells expressing luciferase-tagged ATAD5 (AID 651632). Further: nearly all actives have a fitted effect of over 15% in size. The essentials: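 Quantitative HTS in HEK293T expressing luciferase-tagged ATAD5, whose levels rise upon DNA damage. Exposure ran 16 hr at 37C and 5% CO2, with luminescence read 30 min after Amplite addition at room temperature.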

Experiment [3] in a line: qHTS assay for small molecule agonists of the p53 signaling pathway - cell viability (AID 651633; calls by dose curve;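 further: p53RE-bla HCT reporter cells with a stable beta-lactamase p53 reporter; series mostly up to about 83 µM; nearly all actives have a fitted effect of over 30% in size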). The essentials:
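Viability counter-read: CellTiter-Glo luminescence (30 min, room temperature) in the same p53RE-bla plates. These plates had been exposed to compounds for 16 h at 37 C.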

Experiment [4] in a line: qHTS assay for small molecules that induce genotoxicity in human embryonic kidney cells expressing luciferase-tagged ATAD5 - cell viability (AID 651634; calls by dose curve; further: nearly all actives have a fitted effect of over 25% in size). The essentials:
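After 15.5 hr incubation with compound at 37C, 5% CO2, HEK293T ATAD5-luciferase cells received CellTiter-Fluor reagent; fluorescence intensity was quantified following 30 min at 37C.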

The nature of experiment [5]: qHTS assay for small molecule disruptors of the mitochondrial membrane potential - cell viability (AID 720634; calls by dose curve;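 further: human HepG2 liver cancer cells; series mostly up to about 83 µM; nearly all actives have a fitted effect of over 20% in size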). The essentials:
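ATP-based luminescent viability readout (CellTiter-Glo, 30 min, room temperature) in HepG2 cells multiplexed with the m-MPI membrane potential dye; compound exposure lasted 1 hr at 37 C.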

A short description of experiment [6]: qHTS assay for small molecule disruptors of the mitochondrial membrane potential (AID 720635). Further: potency means the concentration at half of the fitted maximal effect. The essentials: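 Mitochondrial membrane potential tracked with Mito-MPS dye, red aggregates (ex 540/em 590 nm) against green monomers (ex 490/em 535 nm). Compound treatment 1 hr at 37C, dye 30 min in HepG2.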
Experiment [7] in a line: qHTS assay to test for compound auto fluorescence at 590 nm (red) in HepG2 cells (AID 720674). The essentials:
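We screened compounds on adherent HepG2 cells, incubating them for an hour at 37 C in 5% CO2 before reading emission at 590 nm under 540 nm excitation; values reflect equivalence to Rose Bengal sodium fluorescence.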

Experiment [8] is described as follows: qHTS assay to test for compound auto fluorescence at 535 nm (green) in HepG2 cells (AID 720675).
Experiment [9] can be described thus: qHTS assay to test for compound auto fluorescence at 590 nm (red) in HEK293 cells (AID 720679). The essentials:
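Plates of HEK293 cells (10% dialyzed FBS) are treated with 23 nL compound or DMSO vehicle after a 4-5 hr attachment period, incubated overnight at 37C, and read for red fluorescence at 540/590nm.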

The nature of experiment [10]: qHTS assay to test for compound auto fluorescence at 535 nm (green) in HEK293 cells (AID 720680).
Experiment [11] is described as follows: qHTS assay to test for compound auto fluorescence at 460 nm (blue) in HEK293 cell free culture (AID 720681). The essentials: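 Blue fluorescence (Ex 405/Em 460 nm, triamterene-equivalent) was read immediately after pin transfer of compound or DMSO into medium (DMEM, 10% FBS) without cells.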
Experiment [12] in a line: qHTS assay to test for compound auto fluorescence at 535 nm (green) in HEK293 cell free culture (AID 720682). The essentials: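 Fluorescein serves as the green reference fluorophore; each compound's intrinsic emission at 535 nm (excitation 485 nm) is reported as an equivalent amount of that dye, measured in serum-containing DMEM without cells.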
Experiment [13] in a line: qHTS assay to test for compound auto fluorescence at 590 nm (red) in HEK293 cell free culture (AID 720683). The essentials: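 Red-channel autofluorescence of compounds in culture medium (DMEM, 10% FBS), no cells, measured at 540/590 nm. Rose Bengal sodium is the reference fluorophore for equivalence.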
The nature of experiment [14]: qHTS assay to test for compound auto fluorescence at 590 nm (red) in HepG2 cell free culture (AID 720684). The essentials:
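Cell-free; medium MEM + 10% FBS; compound or DMSO added by pintool; read Ex 540/Em 590 nm; Rose Bengal sodium as red reference fluorophore.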

Experiment [15] can be described thus: qHTS assay to test for compound auto fluorescence at 460 nm (blue) in HepG2 cell free culture (AID 720685). The essentials:
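Cell-free plates of MEM plus 10% FBS received 23 nL compound or DMSO vehicle; blue-channel (405/460 nm) intensity scored against triamterene as reference fluorophore.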

Experiment [16] is described as follows: qHTS assay to test for compound auto fluorescence at 535 nm (green) in HepG2 cell free culture (AID 720686).
Experiment [17] is described as follows: qHTS assay to test for compound auto fluorescence at 460 nm (blue) in HepG2 cells (AID 720687). The essentials: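 Blue-channel autofluorescence (Ex/Em 405/460 nm, triamterene-equivalent) was measured after 1 hr compound exposure at 37 C, 5% CO2. Cells were HepG2, plated overnight at 37 C in MEM plus 10% FBS.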
The target of experiment [18] is Glucocorticoid receptor (Homo sapiens) (UniProt P04150). The experiment in a line: qHTS assay to identify small molecule agonists of the glucocorticoid receptor (GR) signaling pathway (AID 720691; active means well fitted activation curve with a large enough effect in the signal ratio in the repeat runs, not every such curve was filed as active; the % refers to the signal ratio). The essentials:
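Cells: GR-bla HeLa, endogenous GR with stably integrated GRE-beta-lactamase reporter. Treatment 18 h, 37 C, compounds delivered in DMSO. Detection via LiveBLAzer B/G FRET substrate, 2 h RT, fluorescence intensity.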

Experiment [19] is described as follows: qHTS assay to test for compound auto fluorescence at 460 nm (blue) in HEK293 cells (AID 720678). The essentials:
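After cell attachment (4-5 hr, 37C), compounds were pinned onto HEK293 monolayers in 10% dialyzed FBS medium. The blue channel (405/460 nm) was read following overnight culture. Equivalency was calculated against triamterene.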

Experiment [20] addresses Glucocorticoid receptor (Homo sapiens) (UniProt P04150). As to the kind of experiment: qHTS assay to identify small molecule antagonists of the glucocorticoid receptor (GR) signaling pathway (AID 720692; active means well fitted inhibition curve with a large enough effect in the signal ratio in the repeat runs, not every such curve was filed as active; the % refers to the signal ratio). The essentials:
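Quantitative HTS in antagonist format: HeLa cells expressing endogenous GR and a stably integrated GRE-bla reporter, stimulated with 5 nM dexamethasone (final) alongside test compounds for 18 h.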

Results filed as inconclusive are left out. The source made the active and inactive calls. Unless noted, the call rests on the fitted dose curve; in most records, active means well fitted curve in the direction sought with a large enough effect in the repeat runs; inconclusive means weak or mixed curves; inactive means no such curve, though single readings can be large; an effect the other way counts as inactive or inconclusive.

Glucocorticoid receptor (Homo sapiens), sequence (P04150 whole entry, looked up): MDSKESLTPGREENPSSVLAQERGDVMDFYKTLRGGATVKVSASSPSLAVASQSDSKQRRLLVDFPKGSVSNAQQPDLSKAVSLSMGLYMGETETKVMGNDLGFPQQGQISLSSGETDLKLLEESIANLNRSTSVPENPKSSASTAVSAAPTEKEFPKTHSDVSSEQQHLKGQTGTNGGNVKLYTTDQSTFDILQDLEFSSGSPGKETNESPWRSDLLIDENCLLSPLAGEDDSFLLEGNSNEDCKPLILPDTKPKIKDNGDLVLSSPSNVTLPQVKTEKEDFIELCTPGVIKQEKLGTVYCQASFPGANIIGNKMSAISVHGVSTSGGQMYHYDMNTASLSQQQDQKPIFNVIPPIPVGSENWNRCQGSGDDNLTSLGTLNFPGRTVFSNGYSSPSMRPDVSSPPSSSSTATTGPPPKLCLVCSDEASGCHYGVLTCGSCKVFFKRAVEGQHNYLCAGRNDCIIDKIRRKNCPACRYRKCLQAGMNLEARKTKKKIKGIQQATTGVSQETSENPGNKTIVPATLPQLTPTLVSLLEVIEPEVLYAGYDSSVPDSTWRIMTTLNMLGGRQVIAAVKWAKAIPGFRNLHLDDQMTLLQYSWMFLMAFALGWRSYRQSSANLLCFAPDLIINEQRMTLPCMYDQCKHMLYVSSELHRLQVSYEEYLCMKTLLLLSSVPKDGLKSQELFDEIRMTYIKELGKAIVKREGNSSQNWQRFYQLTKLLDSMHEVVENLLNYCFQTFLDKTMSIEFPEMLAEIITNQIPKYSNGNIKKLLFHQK

As to `O=C(O)c1cc(Cl)ccc1Cl`, the Potency entry in [1], in experiment [2], in experiment [3], in [4], in experiment [5] and in experiment [6] was “inactive” throughout. Moreover, the Potency entry in [18] is “inactive”. Besides, the outcome in experiment [7], in [8], in experiment [9], in [10], in [11] and in [12] was inactive. In addition, the compound was classed as inactive in [13], in experiment [14], in experiment [15], in experiment [16] and in experiment [17].
On to `O=[N+]([O-])O[C@H]1CO[C@H]2[C@@H]1OC[C@H]2O[N+](=O)[O-]`, for which the Potency result in experiment [1], in experiment [2], in [3], in experiment [4], in experiment [5] and in experiment [6] was “inactive” each time. The Potency entry in experiment [18] was “inactive”. Also, the outcome in experiment [7], in [8], in experiment [19], in [9], in [10] and in experiment [11] was inactive. The outcome in experiment [12], in experiment [13], in [14], in experiment [15] and in experiment [17] was inactive.
On to `O=C(Cc1ccccc1)OCCc1ccccc1`, for which the Potency result in experiment [1], in experiment [2], in [3], in experiment [4], in experiment [5] and in experiment [6] was “inactive” throughout. For the same compound, the Potency entry in experiment [18] and in experiment [20] was “inactive” each time. The call in experiment [7], in [8], in [19], in experiment [9], in [10] and in experiment [11] was inactive. For the same compound, the compound was classed as inactive in experiment [12], in [13], in experiment [14], in experiment [15], in experiment [16] and in experiment [17].
Regarding `COc1ccccc1N1CCNCC1`, the Potency result in experiment [1], in experiment [2], in experiment [3], in experiment [4], in experiment [5] and in experiment [6] was “inactive” throughout. The Potency entry in experiment [18] and in experiment [20] was “inactive” in each case. Further, the compound was called inactive in [7], in experiment [8], in experiment [19], in experiment [9], in experiment [10] and in experiment [11]. Moreover, the call in [12], in experiment [13], in experiment [14], in [15], in experiment [16] and in [17] was inactive.
As for `C[N+](C)(C)CC1CO1` (stereo not given), the Potency entry in experiment [1], in experiment [2], in experiment [3], in experiment [4], in [5] and in [6] was “inactive” each time. Besides, the call in experiment [7], in experiment [8], in experiment [9], in [10], in experiment [12] and in [13] was inactive. Also, the compound was called inactive in [14], in [15] and in [17].
For `C1CCNCC1`, the Potency result in [1], in [2], in experiment [3], in experiment [4], in experiment [5] and in experiment [6] was “inactive” each time. Further, the compound was classed as inactive in experiment [7], in [8], in experiment [19], in experiment [9], in experiment [10] and in [11]. The result in [12], in [13], in experiment [14], in experiment [15], in experiment [16] and in experiment [17] was inactive.
`OCCCl`: the Potency result in experiment [1], in [2], in [3], in experiment [4], in experiment [5] and in experiment [6] was “inactive” each time. In addition, the Potency result in experiment [18] and in experiment [20] was “inactive” throughout. In addition, the compound was called inactive in experiment [7], in [8], in experiment [19], in [9], in experiment [10] and in experiment [12]. Moreover, the compound was classed as inactive in [13], in experiment [14], in experiment [15] and in experiment [17].
As to `N#CC(C#N)=Cc1ccc(O)c(O)c1`, the Potency result in experiment [1], in [2], in [3], in experiment [4] and in [5] was “inactive” each time. Moreover, the Potency in experiment [6] was 11.9 µM (active). For the same compound, the compound was classed as inactive in experiment [7], in experiment [8], in experiment [19], in experiment [9], in [10] and in experiment [11]. Also, the result in [12], in [13], in experiment [14], in [15], in experiment [16] and in experiment [17] was inactive.
